# Source: PubChem BioAssay (NCI)
# The panel holds about 83,000 compounds, 20% with a hit somewhere; the sample as a whole holds those more often.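 For each line, cells grew in 96-well plates with the test compound present at a single concentration for 48 hours.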 Values without a mark were called inactive. The source made the active and inactive calls. How the source made its calls: active means growth percent below 10; inactive means the rest.
# Tests used:
# Experiment in all cases: NCI-60 one-dose screen, 48 h (100 = growth as untreated, 0 = no growth, -100 = all killed)
# Conditions in all cases: 10 µM unless noted
# RPMI-8226 leukemia = tested on: RPMI-8226 leukemia
# OVCAR-8 ovarian = tested on: OVCAR-8 ovarian
# OVCAR-5 ovarian = tested on: OVCAR-5 ovarian
# OVCAR-4 ovarian = tested on: OVCAR-4 ovarian
# SK-OV-3 ovarian = tested on: SK-OV-3 ovarian
# OVCAR-3 ovarian = tested on: OVCAR-3 ovarian
# HS 578T breast = tested on: HS 578T breast
# NCI/ADR-RES ovarian = tested on: NCI/ADR-RES ovarian
# IGROV1 ovarian = tested on: IGROV1 ovarian
Compound,growth (RPMI-8226 leukemia),growth (OVCAR-8 ovarian),growth (OVCAR-5 ovarian),growth (OVCAR-4 ovarian),growth (SK-OV-3 ovarian),growth (OVCAR-3 ovarian),growth (HS 578T breast),growth (NCI/ADR-RES ovarian),growth (IGROV1 ovarian)
CCCCCc1ccc(S(=O)(=O)Nc2cc(-c3csc(NC(C)=O)n3)ccc2N2CCN(C)CC2)cc1,-28.7% (active),70.1%,85.3%,66%,92.6%,75.6%,67.3%,61.2%,
O=C1C=C(SCCO)C(=O)c2ccccc21,12.9%,28.9%,87.7%,39.1%,105%,-3.21% (active),2.8% (active),4.12% (active),68.6%
O=[N+]([O-])c1ccccc1Nc1ccc2ccccc2c1,82.7%,88.6%,113%,88%,84.7%,96.3%,72.5%,105%,87%
c1cc(OCCN2CCCCC2)ccc1CNc1ccc2nc(CCC3CCCCC3)[nH]c2c1,-22.5% (active),36.6%,60.2%,49.5%,86.1%,48.4%,45.8%,63.8%,42.3%
CCn1cc(C(=O)N/N=C/c2ccccc2)c(=O)c2cc(F)c(N3CCNC(C)C3)c(F)c21 (stereo not given),-42.4% (active),28.4%,67%,70.7%,104%,-75% (active),69.7%,56%,58%
O=C(Nc1ccc(Oc2cccc(Cl)c2)c(Cl)c1)c1cccnn1,71.1%,91.7%,91.1%,68.6%,102%,85.6%,106%,85%,91.4%
COc1cc(-c2cc(-c3ccc(Nc4nc(Nc5ccc(Cl)cc5)nc(Nc5ccc(Cl)cc5)n4)cc3)no2)cc(OC)c1OC,7.63% (active),76.4%,77.8%,78.8%,90.7%,86%,62.9%,80.4%,71%
CC(C)=CC(=O)N[C@H]1CC[C@]2(C)C3CC[C@]4(C)C(C(C)N(C)C)=CCC4C3CCC2[C@H]1O (stereo not given in full),5.55% (active),77.6%,101%,7.83% (active),115%,31.2%,57.1%,71.6%,51.3%
COc1ccc(-c2cc(C(=O)N3N=C(c4ccc(N)cc4)CC3c3ccc(Cl)cc3)c3cc(OC)ccc3n2)cc1 (stereo not given),20.9%,56.4%,76.1%,53.9%,89.7%,42.7%,87.3%,14.8%,39.6%
Cc1ccc(S(=O)(=O)c2nc(-c3ccccc3)oc2SCC(N)=O)cc1,96.8%,111%,86.9%,99.6%,98.3%,94.9%,101%,99.5%,101%
O=c1cc(C(F)(F)F)c2cc(-c3cc4ccccc4c(=O)o3)c(O)cc2o1,17.7%,87%,103%,64%,73.3%,56.9%,79.5%,78.9%,92.6%
Cn1cc(-c2csc(-c3cn(C)c4ccccc34)n2)c2cnccc21,-18.6% (active),27.4%,77.4%,68.1%,105%,43.9%,97.5%,41.8%,68.5%
c1cc(OCCN2CCCCCC2)ccc1CNc1ccc2nc(CCC3CCCCC3)[nH]c2c1,4.27% (active),65.6%,79.5%,51.4%,82.3%,77.3%,65.2%,66.9%,43.2%
CC[C@H](Nc1nc(N)nc(C)c1C#N)c1nc2cccc(CN(C)c3ncc(C(=O)NO)cn3)c2c(=O)n1-c1ccccc1,4.89% (active),4.22% (active),3.2% (active),31.4%,-19.4% (active),5.16% (active),8.03% (active),73.3%,-36.2% (active)
Clc1ccc(-c2nc(C(Cl)Cl)nc3cc(-c4ccccc4)nn23)cc1,38.5%,29.8%,17%,-7.63% (active),18.6%,-10.2% (active),,19.7%,54.8%
Cc1cc(NCCCNc2ccnc3cc(Cl)ccc23)nc(Nc2ccc(C(=O)N3CCCCC3)cc2)n1,-11.1% (active),25.4%,71.6%,39.5%,96.8%,18.8%,85.3%,75.6%,46.3%
CC1(C)N=C(N)N=C(N)N1c1ccc(S(=O)(=O)Nc2nccs2)cc1,108%,104%,91.9%,104%,102%,107%,103%,106%,100%
CCCCCc1ccc(S(=O)(=O)Nc2ccc3nc(N)oc3c2)cc1,38.4%,53.8%,99.5%,27.3%,81.8%,64.5%,73.9%,53%,68.4%
